In the supplement of paper PMC8728848:
Many of the other results were omitted from the sample, so the strongest signals are more common in it than they were.

Assays:
Test in all cases: glycan array binding signal (z-score within array); higher = stronger binding
Settings in all cases: glycan notation: IUPAC condensed, linker removed; mutation: H59Q
[1] = target: Fuc(a1-2)Gal(b1-3)[Fuc(a1-4)]GlcNAc(b1-2)Man(a1-3)[Fuc(a1-2)Gal(b1-3)[Fuc(a1-4)]GlcNAc(b1-2)Man(a1-3)]Man(b1-4)GlcNAc(b1-4)GlcNAc
Summary of the method: (§1)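 Columns mapping to the same glycan were averaged after glycan names were converted to IUPAC-condensed notation. The data come from 3228 arrays in the Consortium for Functional Glycomics database, limited to those with an available protein sequence. Binding is reported as a within-array Z-score averaged across arrays of one protein sequence and across linkers.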

[2] = target: Fuc(a1-2)Gal(b1-4)GlcNAc(b1-3)Gal(b1-4)GlcNAc(b1-3)Gal(b1-4)GlcNAc
Summary of the method: as §1

[3] = target: Fuc(a1-2)Gal(b1-4)GlcNAc6S
Summary of the method: as §1

[4] = target: Fuc(a1-2)Gal(b1-4)[Fuc(a1-3)]GlcNAc
Summary of the method: as §1

[5] = target: Fuc(a1-2)Gal(b1-4)[Fuc(a1-3)]GlcNAc(b1-2)Man(a1-3)[Fuc(a1-2)Gal(b1-4)[Fuc(a1-3)]GlcNAc(b1-2)Man(a1-6)]Man(b1-4)GlcNAc(b1-4)[Fuc(a1-6)]GlcNAc
Summary of the method: as §1

[6] = target: Fuc(a1-2)[Gal(a1-3)]Gal(b1-4)[Fuc(a1-3)]Glc
Summary of the method: as §1

[7] = target: Fuc(a1-2)[GalNAc(a1-3)]Gal(b1-3)GlcNAc(b1-2)Man(a1-3)[Fuc(a1-2)[GalNAc(a1-3)]Gal(b1-3)GlcNAc(b1-2)Man(a1-6)]Man(b1-4)GlcNAc(b1-4)[Fuc(a1-6)]GlcNAc
Summary of the method: as §1

[8] = target: Fuc(a1-2)[GalNAc(a1-3)]Gal(b1-3)GlcNAc(b1-3)GalNAc
Summary of the method: as §1

[9] = target: Fuc(a1-2)[GalNAc(a1-3)]Gal(b1-4)GlcNAc(b1-6)GalNAc
Summary of the method: as §1

[10] = target: Fuc(a1-3)[Gal(b1-4)]GlcNAc(b1-6)GalNAc
Summary of the method: as §1

[11] = target: Gal(a1-3)Gal(b1-4)Glc
Summary of the method: as §1

[12] = target: Gal(b1-3)GlcNAc(a1-3)Gal(b1-4)GlcNAc
Summary of the method: as §1

[13] = target: Gal(b1-3)GlcNAc(b1-3)Gal(b1-4)GlcNAc
Summary of the method: as §1

[14] = target: Gal(b1-3)GlcNAc(b1-3)Gal(b1-4)GlcNAc(b1-2)[Gal(b1-3)GlcNAc(b1-3)Gal(b1-4)GlcNAc(b1-6)]Man(a1-6)[Gal(b1-3)GlcNAc(b1-3)Gal(b1-4)GlcNAc(b1-2)Man(a1-3)]Man(b1-4)GlcNAc(b1-4)[Fuc(a1-6)]GlcNAc
Summary of the method: as §1

[15] = target: Gal(b1-3)[Fuc(a1-4)]GlcNAc
Summary of the method: as §1

[16] = target: Gal(b1-4)GlcNAc(b1-2)Man(a1-3)[GlcNAc(b1-4)][Gal(b1-4)GlcNAc(b1-2)Man(a1-6)]Man(b1-4)GlcNAc(b1-4)GlcNAc
Summary of the method: as §1

[17] = target: Gal(b1-4)GlcNAc(b1-2)Man(a1-3)[Man(a1-6)]Man(b1-4)GlcNAc(b1-4)GlcNAc
Summary of the method: as §1

[18] = target: Gal(b1-4)GlcNAc(b1-2)Man(a1-6)[Man(a1-3)]Man(b1-4)GlcNAc(b1-4)GlcNAc
Summary of the method: as §1

[19] = target: Gal(b1-4)GlcNAc(b1-3)Gal(b1-4)GlcNAc(b1-2)Man(a1-3)[Gal(b1-4)GlcNAc(b1-3)Gal(b1-4)GlcNAc(b1-2)Man(a1-6)]Man(b1-4)GlcNAc(b1-4)[Fuc(a1-6)]GlcNAc
Summary of the method: as §1

[20] = target: Gal(b1-4)GlcNAc(b1-3)[GlcNAc(b1-6)]Gal(b1-4)GlcNAc
Summary of the method: as §1

[21] = target: Gal3S(b1-3)GalNAc
Summary of the method: as §1

[22] = target: Gal3S(b1-3)GlcNAc
Summary of the method: as §1

[23] = target: Gal3S(b1-4)Glc
Summary of the method: as §1

[24] = target: Gal3S(b1-4)Glc6S
Summary of the method: as §1

[25] = target: Gal3S(b1-4)GlcNAc
Summary of the method: as §1

[26] = target: Gal3S(b1-4)[Fuc(a1-3)]GlcNAc6S
Summary of the method: as §1

[27] = target: Gal3S4S(b1-4)GlcNAc
Summary of the method: as §1

[28] = target: Gal3S6S(b1-4)GlcNAc6S
Summary of the method: as §1

[29] = target: Gal6S(b1-3)GlcNAc6S
Summary of the method: as §1

[30] = target: Gal6S(b1-4)GlcNAc
Summary of the method: as §1

[31] = target: Gal6S(b1-4)GlcNAc6S
Summary of the method: as §1

[32] = target: GalNAc(b1-4)GlcNAc6S
Summary of the method: as §1

[33] = target: GlcA(b1-6)Gal
Summary of the method: as §1

[34] = target: GlcA3S(b1-3)Gal(b1-4)GlcNAc(b1-2)Man
Summary of the method: as §1

[35] = target: GlcA3S(b1-3)Gal(b1-4)GlcNAc(b1-3)Gal(b1-4)Glc
Summary of the method: as §1

[36] = target: GlcNAc(a1-4)Gal(b1-4)GlcNAc(b1-3)Gal(b1-4)Glc
Summary of the method: as §1

[37] = target: GlcNAc(b1-2)Man(a1-3)[GlcNAc(b1-2)Man(a1-6)]Man(b1-4)GlcNAc(b1-4)[Fuc(a1-6)]GlcNAc
Summary of the method: as §1

[38] = target: GlcNAc(b1-2)[GlcNAc(b1-4)]Man(a1-3)[GlcNAc(b1-4)][GlcNAc(b1-2)Man(a1-6)]Man(b1-4)GlcNAc(b1-4)GlcNAc
Summary of the method: as §1

[39] = target: Man(a1-2)Man(a1-3)[Man(a1-6)]Man(a1-6)[Man(a1-2)Man(a1-3)]Man(b1-4)GlcNAc(b1-4)GlcNAc
Summary of the method: as §1

[40] = target: Man(a1-3)[Man(a1-6)]Man(b1-4)GlcNAc(b1-4)GlcNAc
Summary of the method: as §1

[41] = target: Neu5Ac(a2-3)Gal(b1-3)GalNAc6S
Summary of the method: as §1

[42] = target: Neu5Ac(a2-3)Gal(b1-3)GlcNAc(b1-2)Man(a1-3)[GlcNAc(b1-4)][Neu5Ac(a2-3)Gal(b1-3)GlcNAc(b1-2)Man(a1-6)]Man(b1-4)GlcNAc(b1-4)GlcNAc
Summary of the method: as §1

[43] = target: Neu5Ac(a2-3)Gal(b1-4)GlcNAc(b1-2)Man
Summary of the method: as §1

[44] = target: Neu5Ac(a2-3)Gal(b1-4)GlcNAc(b1-2)[Neu5Ac(a2-3)Gal(b1-4)GlcNAc(b1-4)]Man(a1-3)[GlcNAc(b1-4)][Neu5Ac(a2-3)Gal(b1-4)GlcNAc(b1-4)Man(a1-6)]Man(b1-4)GlcNAc(b1-4)GlcNAc
Summary of the method: as §1

[45] = target: Neu5Ac(a2-3)Gal(b1-4)GlcNAc(b1-3)GalNAc
Summary of the method: as §1

[46] = target: Neu5Ac(a2-3)Gal(b1-4)[Fuc(a1-3)]GlcNAc(b1-3)GalNAc
Summary of the method: as §1

[47] = target: Neu5Ac(a2-3)[GalNAc(b1-4)]Gal(b1-4)GlcNAc(b1-3)GalNAc
Summary of the method: as §1

[48] = target: Neu5Ac(a2-6)Gal(b1-4)GlcNAc(b1-2)Man(a1-3)[Man(a1-6)]Man(b1-4)GlcNAc(b1-4)GlcNAc
Summary of the method: as §1

[49] = target: Neu5Ac(a2-6)GalNAc(b1-4)GlcNAc
Summary of the method: as §1

[50] = target: Neu5Ac(a2-8)Neu5Ac(a2-3)Gal(b1-3)GalNAc(b1-4)[Neu5Ac(a2-8)Neu5Ac(a2-3)]Gal(b1-4)Glc
Summary of the method: as §1

[51] = target: Neu5Gc(a2-6)GalNAc
Summary of the method: as §1

[52] = target: Neu5Gc(a2-8)Neu5Gc(a2-6)Gal(b1-4)GlcNAc
Summary of the method: as §1

[53] = target: Neu5Gc(b2-6)Gal(b1-4)GlcNAc
Summary of the method: as §1

B1: rAAL-H59Q (Agrocybe aegerita), Q6WY08 (protein)
chain: MQGVNIYNISAGTSVDLAAPVTTGDIVTFFSSALNLNAGAGNPNNTTLNLFAENGAYLLQIAFRLQENVIIFNSRQPDGPWLVEQRVSDVANQFAGIDGKAMVTVFDHGDKYQVVINEKTVIQYTKQISGLTLSLSYNATEETSIFSTVVEAVTYTGLALEHHHHHH
- glycan array binding signal (z-score) [1]: -0.014
- glycan array binding signal (z-score) [2]: -0.113
- glycan array binding signal (z-score) [3]: -0.085
- glycan array binding signal (z-score) [4]: -0.09
- glycan array binding signal (z-score) [5]: 0.171
- glycan array binding signal (z-score) [6]: -0.097
- glycan array binding signal (z-score) [7]: -0.106
- glycan array binding signal (z-score) [8]: -0.035
- glycan array binding signal (z-score) [9]: -0.124
- glycan array binding signal (z-score) [10]: -0.126
- glycan array binding signal (z-score) [11]: -0.07
- glycan array binding signal (z-score) [12]: -0.119
- glycan array binding signal (z-score) [13]: -0.093
- glycan array binding signal (z-score) [14]: 0.115
- glycan array binding signal (z-score) [15]: -0.116
- glycan array binding signal (z-score) [16]: -0.06
- glycan array binding signal (z-score) [17]: -0.059
- glycan array binding signal (z-score) [18]: 0.003
- glycan array binding signal (z-score) [19]: -0.015
- glycan array binding signal (z-score) [20]: -0.115
- glycan array binding signal (z-score) [21]: 7.76
- glycan array binding signal (z-score) [22]: 0.192
- glycan array binding signal (z-score) [23]: 0.7
- glycan array binding signal (z-score) [24]: 0.468
- glycan array binding signal (z-score) [25]: 0.615
- glycan array binding signal (z-score) [26]: 0.694
- glycan array binding signal (z-score) [27]: -0.119
- glycan array binding signal (z-score) [28]: 0.071
- glycan array binding signal (z-score) [29]: -0.113
- glycan array binding signal (z-score) [30]: -0.086
- glycan array binding signal (z-score) [31]: -0.14
- glycan array binding signal (z-score) [32]: -0.023
- glycan array binding signal (z-score) [33]: -0.064
- glycan array binding signal (z-score) [34]: 19.6
- glycan array binding signal (z-score) [35]: 12.1
- glycan array binding signal (z-score) [36]: -0.059
- glycan array binding signal (z-score) [37]: -0.07
- glycan array binding signal (z-score) [38]: -0.055
- glycan array binding signal (z-score) [39]: -0.093
- glycan array binding signal (z-score) [40]: -0.085
- glycan array binding signal (z-score) [41]: -0.117
- glycan array binding signal (z-score) [42]: -0.066
- glycan array binding signal (z-score) [43]: -0.03
- glycan array binding signal (z-score) [44]: -0.016
- glycan array binding signal (z-score) [45]: -0.092
- glycan array binding signal (z-score) [46]: 0.246
- glycan array binding signal (z-score) [47]: -0.084
- glycan array binding signal (z-score) [48]: 0.009
- glycan array binding signal (z-score) [49]: -0.112
- glycan array binding signal (z-score) [50]: -0.103
- glycan array binding signal (z-score) [51]: -0.145
- glycan array binding signal (z-score) [52]: -0.072
- glycan array binding signal (z-score) [53]: -0.027
